Source: PubChem BioAssay (Tox21)
Inconclusive results are not listed. Calls of active or inactive are those of the source. Calls follow the shape of the dose curve; as a rule, active = well fitted curve in the direction sought with a large enough effect in the repeat runs; inconclusive = weak or mixed curves; inactive = no such curve, though single readings can be large; an effect the other way counts as inactive or inconclusive.

Tests used:
[1] = qHTS RealTime-Glo MT Cell Viability Assay in HepG2 cells - 40 hour (AID 1224870); also: nearly all actives have a fitted effect of over 50% in size; also: potency is read from the fitted curve at half-maximal effect
Outline: (§1)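 HepG2 cells mixed with RealTime-Glo MT reagents (NanoLuc plus cell-permeant prosubstrate) were seeded at 600 cells/well, incubated 5 h at 37 C/5% CO2, then pinned with compounds in DMSO; nonlytic luminescence tracked viability during 40 h treatment.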

[2] = A CellTox Green Cytotoxicity Assay to monitor cytotoxicity in HEK293 cells - 40 hour (AID 1224871); also: nearly all actives have a fitted effect of over 45% in size; also: potency is read from the fitted curve at half-maximal effect
Outline: (§2)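 Real-time, in one plate: 600 HEK293 cells/well with dead-cell DNA dye, pinned compound after 5 h, 37 C incubation over 40 h; viable cells give no appreciable fluorescence.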

[3] = qHTS RealTime-Glo MT Cell Viability Assay in HEK293 cells - 16 hour (AID 1224872); also: nearly all actives have a fitted effect of over 50% in size; also: potency is read from the fitted curve at half-maximal effect; as to activity change, negative = cytotoxicity: top concentration of the series differs between compounds
Outline: (§3)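 HEK293 cells were seeded at 600 cells/well together with NanoLuc luciferase and cell-permeant prosubstrate, preincubated 5 h at 37 C/5% CO2, then given compound in DMSO by pintool. Luminescence from viable-cell prosubstrate reduction was read repeatedly over 40 h.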

[4] = qHTS RealTime-Glo MT Cell Viability Assay in HepG2 cells - 8 hour (AID 1224873); also: nearly all actives have a fitted effect of over 55% in size; also: potency is read from the fitted curve at half-maximal effect
Outline: as §1

[5] = qHTS RealTime-Glo MT Cell Viability Assay in HEK293 cells - 40 hour (AID 1224874); conditions: RealTime-Glo luminescence; max response: hits give low values; also: nearly all actives have a fitted effect of over 50% in size; also: potency is read from the fitted curve at half-maximal effect
Outline: (§4)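 Kinetic, non-lysing viability readout. Seed HEK293 (600/well) with reagent, incubate 5 h at 37 C/5% CO2, pin 23 nL compound in DMSO, incubate at 37 C, read luminescence at 0, 8, 16, 24, 32, 40 h.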

[6] = A CellTox Green Cytotoxicity Assay to monitor cytotoxicity in HEK293 cells - 24 hour (AID 1224875); also: nearly all actives have a fitted effect of over 45% in size; also: potency is read from the fitted curve at half-maximal effect; as to activity change: series mostly up to about 77 µM
Outline: as §2

[7] = A CellTox Green Cytotoxicity Assay to monitor cytotoxicity in HepG2 cells - 16 hour (AID 1224876); also: nearly all actives have a fitted effect of over 45% in size
Outline: (§5)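 Cytotoxicity was tracked as dead-cell DNA fluorescence in HepG2 cells treated with test compounds at 37 C; each time-point value comes from one kinetic series spanning 0, 8, 16, 24, 32 and 40 h.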

[8] = qHTS RealTime-Glo MT Cell Viability Assay in HepG2 cells - 32 hour (AID 1224877); also: nearly all actives have a fitted effect of over 55% in size; also: potency is read from the fitted curve at half-maximal effect
Outline: (§6)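 HepG2 cells were seeded at 600 cells/well together with NanoLuc luciferase and a cell-permeant prosubstrate, preincubated 5 h at 37 C/5% CO2, then pin-dosed with compounds in DMSO. Nonlytic luminescence from viable cells was read at each time point.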

[9] = A CellTox Green Cytotoxicity Assay to monitor cytotoxicity in HepG2 cells - 24 hour (AID 1224878); also: nearly all actives have a fitted effect of over 45% in size
Outline: as §5

[10] = A CellTox Green Cytotoxicity Assay to monitor cytotoxicity in HepG2 cells - 40 hour (AID 1224879); also: nearly all actives have a fitted effect of over 40% in size
Outline: as §5

[11] = qHTS RealTime-Glo MT Cell Viability Assay in HEK293 cells - 0 hour (AID 1224880)
Outline: as §4

[12] = A CellTox Green Cytotoxicity Assay to monitor cytotoxicity in HEK293 cells - 32 hour (AID 1224881); also: nearly all actives have a fitted effect of over 40% in size; also: potency is read from the fitted curve at half-maximal effect
Outline: as §2

[13] = A CellTox Green Cytotoxicity Assay to monitor cytotoxicity in HepG2 cells - 32 hour (AID 1224883); also: nearly all actives have a fitted effect of over 50% in size
Outline: as §5

[14] = qHTS RealTime-Glo MT Cell Viability Assay in HepG2 cells - 16 hour (AID 1224885); also: nearly all actives have a fitted effect of over 50% in size; also: potency is read from the fitted curve at half-maximal effect
Outline: as §6

[15] = qHTS RealTime-Glo MT Cell Viability Assay in HEK293 cells - 24 hour (AID 1224886)
Outline: as §3

[16] = qHTS RealTime-Glo MT Cell Viability Assay in HEK293 cells - 8 hour (AID 1224887); also: nearly all actives have a fitted effect of over 50% in size; also: potency is read from the fitted curve at half-maximal effect; as to activity change, negative = cytotoxicity: top concentration of the series differs between compounds
Outline: as §4

[17] = A CellTox Green Cytotoxicity Assay to monitor cytotoxicity in HEK293 cells - 16 hour (AID 1224888); also: nearly all actives have a fitted effect of over 35% in size
Outline: as §2

[18] = qHTS RealTime-Glo MT Cell Viability Assay in HepG2 cells - 0 hour (AID 1224889); also: nearly all actives have a fitted effect of over 50% in size
Outline: as §6

[19] = A CellTox Green Cytotoxicity Assay to monitor cytotoxicity in HepG2 cells - 0 hour (AID 1224882); also: nearly all actives have a fitted effect of over 35% in size
Outline: as §5

[20] = A CellTox Green Cytotoxicity Assay to monitor cytotoxicity in HEK293 cells - 8 hour (AID 1224884); also: nearly all actives have a fitted effect of over 35% in size
Outline: as §2
% is scaled to controls: 0 for no effect and ±100 for the full control effect.

Cc1nc2ccccc2s1
inactive: Potency [1] | Potency [2] | Potency [3] | Potency [4] | max response [5] 2.93% | Potency [6] | Potency [7] | Potency [8] | Potency [9] | Potency [10] | Potency [11] | Potency [12] | Potency [13] | Potency [14] | Potency [15] | Potency [16] | Potency [17] | Potency [18]

CN1C(=O)CC(C)(c2ccccc2)C1=O (centres undefined)
inactive: Potency [1] | Potency [2] | Potency [3] | Potency [4] | max response [5] -3.29% | Potency [6] | Potency [7] | Potency [8] | Potency [9] | Potency [10] | Potency [11] | Potency [12] | Potency [19] | Potency [13] | Potency [20] | Potency [14] | Potency [16] | Potency [17] | Potency [18]

CN1CCCN=C1/C=C/c1cccs1
inactive: Potency [1] | Potency [2] | Potency [3] | Potency [4] | max response [5] 5.88% | Potency [6] | Potency [7] | Potency [8] | Potency [9] | Potency [10] | Potency [11] | Potency [12] | Potency [19] | Potency [13] | Potency [20] | Potency [14] | Potency [16] | Potency [17] | Potency [18]

Cc1ccccc1N1C(=O)c2cc(S(N)(=O)=O)c(Cl)cc2NC1C (centres undefined)
inactive: Potency [1] | Potency [2] | Potency [3] | Potency [4] | max response [5] -9.78% | Potency [6] | Potency [7] | Potency [8] | Potency [9] | Potency [11] | Potency [12] | Potency [19] | Potency [13] | Potency [20] | Potency [14] | Potency [15] | Potency [16] | Potency [17]

CCCCC/C(=C\c1ccccc1)CO
active: Potency [2] 43.1 µM | Potency [6] 48.4 µM | Potency [12] 43.1 µM
inactive: Potency [1] | Potency [3] | Potency [4] | max response [5] -12.8% | Potency [7] | Potency [8] | Potency [9] | Potency [10] | Potency [11] | Potency [19] | Potency [13] | Potency [14] | Potency [15]

O=C(NCCCN1CCOCC1)c1ccc(Cl)cc1
inactive: Potency [1] | Potency [2] | Potency [3] | Potency [4] | max response [5] 7.84% | Potency [6] | Potency [7] | Potency [8] | Potency [9] | Potency [10] | Potency [11] | Potency [12] | Potency [19] | Potency [13] | Potency [14] | Potency [15] | Potency [16] | Potency [17] | Potency [18]

COC(OC)(C(=O)c1ccccc1)c1ccccc1
inactive: Potency [1] | Potency [2] | Potency [3] | Potency [4] | max response [5] 1.09% | Potency [6] | Potency [7] | Potency [8] | Potency [9] | Potency [10] | Potency [12] | Potency [19] | Potency [13] | Potency [14] | Potency [16] | Potency [17] | Potency [18]

Cc1cc2nc3ccc(=[N+](C)C)cc-3sc2cc1N
inactive: Potency [2] | Potency [6] | Potency [7] | Potency [9] | Potency [10] | Potency [12] | Potency [19] | Potency [13] | Potency [20] | Potency [18]
active: Potency [1] 21.3 µM | Potency [3] 2.13 µM | Potency [4] 9.52 µM | Potency [5] 2.13 µM | Potency [8] 19 µM | Potency [14] 9.52 µM | Potency [16] 1.9 µM

Nc1c(I)cc(I)c(C(=O)N(CCC(=O)O)c2ccccc2)c1I
inactive: Potency [1] | Potency [2] | Potency [3] | Potency [4] | max response [5] -10.8% | Potency [6] | Potency [7] | Potency [8] | Potency [9] | Potency [11] | Potency [12] | Potency [19] | Potency [13] | Potency [20] | Potency [14] | Potency [15] | Potency [16] | Potency [17] | Potency [18]

CN1CCN(c2c(F)cc3c(=O)c(C(=O)O)cn4c3c2OCN4C)CC1
inactive: activity change, negative = cytotoxic [1] -3.22% [at 15.8 µM] | cytotoxicity increase [2] -7.47% [at 15.8 µM] | activity change, negative = cytotoxicity [3] 1.07% [at 15.8 µM] | viability change, negative = cytotoxic [4] 8.52% [at 15.8 µM] | max response [5] 2.93% | activity change [6] -4.87% [at 15.8 µM, hits give high values] | cytotoxicity increase [7] -5.53% [at 15.8 µM] | activity change, negative = cytotoxic [8] -0.186% [at 15.8 µM] | cytotoxicity [9] -1.37% [at 15.8 µM] | activity change, negative = cytotoxicity [11] -2.72% [at 15.8 µM] | cytotoxicity increase [12] -5.3% [at 15.8 µM] | cytotoxicity [19] -9.31% [at 15.8 µM] | cytotoxicity increase [13] -4.96% [at 15.8 µM] | cytotoxicity increase [20] -22% [at 15.8 µM] | activity change, negative = cytotoxic [14] 4.97% [at 15.8 µM] | activity change, negative = cytotoxicity [15] 0.438% [at 15.8 µM] | activity change, negative = cytotoxicity [16] 1.15% [at 15.8 µM] | activity change [17] -3.76% [at 15.8 µM, hits give high values] | activity change, negative = cytotoxicity [18] 2.43% [at 15.8 µM]

NCC1CCCC(CN)C1 (centres undefined)
inactive: Potency [1] | Potency [2] | Potency [3] | Potency [4] | max response [5] -13.1% | Potency [6] | Potency [7] | Potency [8] | Potency [9] | Potency [10] | Potency [11] | Potency [12] | Potency [19] | Potency [13] | Potency [20] | Potency [14] | Potency [15] | Potency [17] | Potency [18]

c1ccc(COCc2ccccc2)cc1
inactive: Potency [1] | Potency [2] | Potency [3] | Potency [4] | max response [5] 16.4% | Potency [6] | Potency [7] | Potency [8] | Potency [9] | Potency [10] | Potency [11] | Potency [12] | Potency [19] | Potency [13] | Potency [14] | Potency [15] | Potency [16] | Potency [18]

CCn1cc(C(=O)O)c(=O)c2cc(F)c(N3CCNCC3)nc21
inactive: Potency [1] | Potency [2] | Potency [3] | Potency [4] | max response [5] 10.3% | Potency [6] | Potency [7] | Potency [8] | Potency [9] | Potency [10] | Potency [11] | Potency [12] | Potency [19] | Potency [13] | Potency [14] | Potency [15] | Potency [16] | Potency [17] | Potency [18]

CCC(C)(O)CCC=C(C)C (centres undefined)
inactive: Potency [1] | Potency [2] | Potency [3] | Potency [4] | max response [5] -9.96% | Potency [6] | Potency [7] | Potency [8] | Potency [9] | Potency [10] | Potency [11] | Potency [12] | Potency [13] | Potency [20] | Potency [14] | Potency [15] | Potency [18]
